Screening results as filed in PubChem.
DT40 TDP1 no CPT = qHTS for Inhibitors of human tyrosyl-DNA phosphodiesterase 1 (TDP1): qHTS in cells in absence of CPT; DT40 Tdp1-/- hTDP1 cells, no CPT, ATP luminescence, 48 h; Potency, µM (top dose mostly 46.2 µM), inactives show at the highest dose activity change, negative = growth inhibition, hits mostly inhibitors; 15% of 420,000 active; further: potency means the concentration at half of the fitted maximal effect; nearly all actives have a fitted effect of over 55% in size
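Chicken DT40 Tdp1-/- cells complemented with human TDP1, screened without camptothecin (DMSO vehicle only), 400 cells/well. Compounds pin-transferred, cells incubated at 37 °C for at least 48 hr. Growth read as ATP-dependent luminescence (CellTiter-Glo, 30 min at RT).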
IL1B secr inh = blocks inflammasome-driven IL-1 beta release; THP-1 LPS/ATP IL-1B secretion, AlphaLISA, 16 h; active compounds read low; activity change, % at 57.5 µM; 4.7% of 360,000 active; in the data active means activity change below about -50%; inconclusive means mostly about -30% to -49%
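THP-1 cells pretreated 1 hr with compounds (up to 57.5 uM final), then stimulated with LPS (250 ng/mL final) plus ATP (1.25 mM final); secreted IL-1B measured by AlphaLISA after 16 hr, decreased signal indicating inhibition.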
HT1080-NT tox = kills 2HG-producing HT-1080-NT fibrosarcoma cells; HT-1080-NT fibrosarcoma viability, CellTiter-Glo ATP luminescence, 48 h; Potency, µM (doses to about 46.1 µM), for inactives: at the top dose activity, negative = less viability, usual class: cytotoxic; 1.6% of 360,000 active; AID 686970;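 further: NT is the 2HG producing partner of a matched IDH1 knockdown line; potency means the concentration at half of the fitted maximal effect; 0% = DMSO-treated cells and -100% = media-only wells without cells; nearly all actives have a fitted effect of over 55% in size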
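Toxicity toward the 2HG-producing NT line was scored as %Activity, normalised to DMSO and no-cell wells, from CellTiter-Glo luminescence after 48 hours' treatment.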
HT1080 IDH1KD tx = HT-1080 IDH1 knockdown cell toxicity (counter line). Potency, µM (series often up to 46.1 µM), for the others: at the highest dose activity, negative = toxicity, most hits filed as cytotoxic. HT-1080 IDH1 knockdown viability, ATP luminescence, 48 h. AID 686971. 2% of 360,000 active;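 further: potency means the concentration at half of the fitted maximal effect; 0% = DMSO wells and -100% = cell-free medium wells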
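Viability of IDH1-knockdown HT-1080 fibrosarcoma cells was assessed by CellTiter-Glo after 48 h at 37 °C with titrated compound; concentration-effect curves were classified by fit quality and response size.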
TDP1 cell CPT = growth inhibition of DT40 Tdp1-/-;hTDP1 cells with camptothecin (screen for TDP1 inhibitors). Potency, µM (top dose mostly 46.2 µM), for the others: at the highest dose activity change, negative = growth inhibition, most hits filed as inhibitors. 12% of 420,000 active. chicken DT40 Tdp1-/-;hTDP1 cells + 20 nM CPT, ATP luminescence, 48 h; further: potency means the concentration at half of the fitted maximal effect; nearly all actives have a fitted effect of over 55% in size
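Chicken DT40 Tdp1-/- cells stably complemented with human TDP1 were seeded at 400 cells/well in medium containing 20 nM camptothecin, exposed to pin-transferred compounds, and grown at 37 °C for at least 48 hr. Viability was read as ATP luminescence.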
* = called active by the depositor; ? = inconclusive; · = no result given. Most compounds without a hit are left out; they make up all but 19% or so of the library. Unless noted, the call rests on the fitted dose curve; in most records, active means well fitted curve in the direction sought with a large enough effect; inconclusive means small, poorly fitted or top-dose-only effect, or another doubt; inactive means no such curve, though single readings can be large; an effect the other way counts as inactive or inconclusive. Unless noted, on the % scale 0 is the no-effect control and ±100 the full control effect.

SMILES	DT40 TDP1 no CPT	IL1B secr inh	HT1080-NT tox	HT1080 IDH1KD tx	TDP1 cell CPT
Cn1ccc2c(-c3cncc4ccccc34)cc3c(c21)C1CCC3C1 (configuration not stated)	18µM*	11	-18%	-28%	?
COC(=O)C[C@H](NC(=O)[C@H](C)NC(=O)[C@@H](NC(=O)OCc1ccccc1)C(C)C)C(=O)CF	10%	·	·	·	-2%
CCCNC(=O)C1(C)CCCN(Cc2ccc3ccccc3c2)C1 (configuration not stated)	23µM*	0	0%	?	?
O=C(c1ccccc1)c1ccc2nc(-c3ccc(NC(=O)c4ccccc4Br)cc3)[nH]c2c1	?	-6	?	-9%	?
CCN(CC)c1ccc2c(c1)oc(=O)c1c(Cl)cc(=O)oc12	5.2µM*	-126*	?	2.6µM*	2.6µM*
CCN(CC)c1ccc(NC(=O)c2cccc(OC)c2)c(C)c1	?	-21	?	?	29µM*
COc1ccc(/C=C2/SC(=S)N(Cc3ccccc3)C2=O)cc1O	-11%	?	-27%	?	-27%
O=C(COc1ccc2oc(-c3ccccc3)cc(=O)c2c1)NCc1ccco1	29µM*	-3	-16%	?	?
COc1ccc(C2c3ccc(O)cc3Oc3ncn4nc(-c5ccccn5)nc4c32)cc1OC (configuration not stated)	18µM*	34	-4%	-12%	23µM*
COC(=O)c1ccc(C(=O)OC)c(NC(=O)COC(=O)C2CCC(C(C)(C)C)CC2)c1 (configuration not stated)	?	30	-1%	-11%	23µM*
CC(NC(=O)c1ccc([N+](=O)[O-])o1)C1CC2CCC1C2 (configuration not stated)	?	-92*	?	?	21µM*
COc1ccc(CN(Cc2cccn2C)C(=O)c2cc3cc(OC)ccc3[nH]2)cc1	?	-81*	-12%	-10%	?
COc1ccc(NC(=S)NNc2ccc([N+](=O)[O-])cc2S(=O)(=O)Nc2ccc(C)cc2C)cc1	?	-84*	23µM*	18µM*	-22%
N#CCN1CCN(CC(=O)c2ccc(Br)cc2)CC1	-4%	9	?	6%	-15%
CC(NCc1cc(Br)ccc1OCC(=O)NCc1ccccc1)c1ccccc1 (configuration not stated)	?	-68*	-3%	-18%	?
CCC(=O)Oc1c(Sc2ccc(Cl)cc2)c(C)nn1C(C)(C)C	-29%	·	·	·	?
COc1cccc(-c2nn(-c3ccccc3)cc2CN2CCCO2)c1	-19%	-17	8%	-24%	12%
CSc1ccc(CNc2ncc(-c3cccc([N+](=O)[O-])c3)n2C)cc1	23µM*	?	-8%	-1%	16µM*
CCN(CCCNC(=O)c1cc2c(=O)[nH]c3ccc(C)cc3c2s1)Cc1ccccc1	4.6µM*	·	·	·	7.3µM*
O=C1C2C3C=CC(C3=C(c3ccccc3)c3ccccc3)C2C(=O)N1Cc1ccccc1 (configuration not stated)	18µM*	0	-14%	?	?
Cc1ccccc1NC(=O)c1cccc(S(=O)(=O)Oc2ccc([N+](=O)[O-])cc2)c1	?	-58*	-6%	0%	?
COC(=O)c1c(NC(=O)c2cc(=O)c3cc(C)cc(C)c3o2)sc2c1CCC2	-3%	·	·	·	-5%
CC(C)C(c1nnnn1Cc1ccccc1)N(Cc1ccco1)Cc1cccs1 (configuration not stated)	21µM*	-10	-13%	-30%	?
CSc1ccc(CCNC(=O)c2cc3n(n2)CCCN(Cc2ccc(C)cc2)C3=O)cc1	?	·	·	·	5.8µM*
COc1ccccc1C(=O)N(CCN(C)C)c1nc2cc(C)cc(C)c2s1	26µM*	0	1%	0%	?
SMILES	DT40 TDP1 no CPT	IL1B secr inh	HT1080-NT tox	HT1080 IDH1KD tx	TDP1 cell CPT
CC1(C)NC(=O)N(CC(=O)OCC(=O)c2ccc(Br)s2)C1=O	-21%	15	6%	1%	11%
CCN(CC(=O)Nc1ccc(NC(C)=O)cc1)C(=O)CN1C(=O)C2CCCCC2C1=O (configuration not stated)	15%	27	-5%	-7%	6%
O=S(=O)(Nc1ccc(Br)cc1)c1cccc2cccnc12	?	-14	-1%	16%	-12%
Cc1nn(-c2ccc(N3CCCC3)nn2)c(C)c1CCC(=O)NCc1ccccc1	-17%	·	·	·	-20%
Cc1ccc(C2=NS(=O)(=O)N(C)C(C(=O)N3CCOCC3)=C2)cc1	-24%	-8	3%	1%	0%
COc1cccc(N2CC(NC(=O)COc3ccccc3F)CC2=O)c1 (configuration not stated)	-26%	·	·	·	-2%
COc1ccc(-c2cc(C(=O)Nc3ccc(C(N)=O)cc3)c3ccccc3n2)cc1OC	5.8µM*	0	?	?	?
CCc1ccc(NS(=O)(=O)c2c(-c3ccccc3)csc2C(=O)OC)cc1	23µM*	·	·	·	?
COC(=O)c1c(N2C(=O)[C@H]3[C@@H](C2=O)[C@]2(C(=O)Nc4c2ccc(C)c4C)N2CCC[C@@H]32)sc(C)c1C	16µM*	-10	-18%	-21%	18µM*
Cc1cccc(S(=O)(=O)N(CC(=O)Nc2ccccc2C)Cc2ccco2)c1	-21%	-9	4%	3%	-25%
Cc1cccc(-n2ncc(C(=O)N3CCN(c4ccc(C)cc4C)CC3)c2C2CCN(C(=O)OC(C)(C)C)CC2)c1	-19%	·	·	·	?
O=C(C1CCN(Cc2ccc(Cl)cc2)CC1)N1CCN(C(c2ccccc2)c2ccccc2)CC1	12µM*	-53*	?	?	?
Cc1ccc(-n2nc3c(N4CCC(C(=O)N5CCCCCC5)CC4)nnc(C)c3c2C)cc1	5.8µM*	-9	-1%	-10%	7.3µM*
CCN(CC(=O)Nc1cc(Cl)ccc1C)C(=O)C1CCN(c2ncnc3sc(C)c(C)c23)CC1	6.5µM*	-12	?	?	18µM*
